Measured values published in ChEMBL document CHEMBL3988442, “University of Dundee, Small-Polar-MMV Screening Library” (2021).

target: AMP-activated protein kinase, AMPK (Homo sapiens) (UniProt P54646+O43741+P54619+Q9UGJ0+Q9Y478+Q13131+Q9UGI9); assay: AMP-dependent Kinase enzyme assay. An in vitro enzyme assay that detects ADP turnover that is directly proportional to AMPK activity. This uses naive AMPK that is activated during the assay with MK-8722; assay type: functional; set-up: scale not given: direction of the effect not stated beside the values; conditions: 30 µM

SMILES	Percent Effect [%]
Cc1cc(NCCNc2cccnc2)nc(-c2ccccc2O)n1	19.9
CN(C)C(CNC(=O)c1[nH]nc(C2CC2)c1Br)C1CC1 (centres undefined)	-3.39
Cc1cc(C)c(CNc2cnn(CC(O)CN(C)C)c2)c(C)c1 (centres undefined)	-45.6
CS(=O)(=O)C1(CNCc2cccc(-n3cccn3)c2)CCOCC1	3.19
FC(F)(F)c1cc(C2CCCN(Cc3cccnc3)C2)n[nH]1 (centres undefined)	5.52
CN(CCOc1ccc(C#N)cc1)CC1CC1	22.9
Cc1nnc(SCCNc2cc(C3CC3)ncn2)s1	14.2
CN(Cc1cccs1)Cc1nnsc1Cl	12.6
CCc1c(C)nn2c(O)cc(C3CCN(C(=O)c4ccccn4)C3)nc12 (centres undefined)	4.34
N#Cc1cccc(NC(=O)N[C@H](CO)Cc2ccc(O)cc2)c1	6.46
CCOC(=O)N1CCC(NC(=O)c2cccc(C3CCCNC3)c2)CC1 (centres undefined)	7.59
CC(C)(C)c1n[nH]cc1CNC1CCC(OCC(F)(F)F)CC1 (centres undefined)	3.73
Fc1ccccc1CN1CCC[C@H](Cn2nnc(-c3cccs3)n2)C1	4.46
CC(C)c1nc(CN(C)Cc2ncccc2C(=O)O)cs1	4.59
CCN(Cc1ccoc1)c1ncc(S(N)(=O)=O)s1	-1.73
CCCn1cc(NC(=O)Nc2ccc(F)c(C(=O)NC)c2)cn1	8.23
CS(=O)(=O)N1CCN(c2cc(N3CCCC3CO)ncn2)CC1 (centres undefined)	-5.51
Cc1ccccc1Cc1nc(CSc2nnc(N)n2C2CC2)no1	7.43
Cc1ccc(OCc2occc2C(=O)O)cc1	12.4
